Results from PubChem BioAssay (EPA / NIEHS).
Activity calls are given as the source filed them. Rule for the calls: active = hit-call score of the fitted dose curve at least 0.9, where 1 is the maximum; inactive = score below 0.9.

assay: CCTE_Padilla_ZF_Score.General: CCTE's 144 Hour Post-fertilization zebrafish Assay Score for General Malformation, Padilla Lab (AID 2284411)
Description: CCTE_Padilla_ZF_Phenotype_Score is a whole embryo, multiplexed assay using zebrafish ova exposed for 144 hours post fertilization on a 96-well plate.CCTE_Padilla_ZF_Score.General is one of one assay component(s) measured or calculated from the CCTE_Padilla_ZF_Phenotype_Score assay. It is designed to make measurements of zebrafish development as detected with brightfield microscopy of developing zebrafish embryos.Data from the assay component CCTE_Padilla_ZF_Score.General was analyzed into 1 assay endpoints. This assay endpoint, CCTE_Padilla_ZF_Score.General, was analyzed in the positive analysis fitting direction relative to DMSO as the negative control and baseline of activity. Using a type of viability reporter, gain-of-signal activity can be used to understand changes in developmentals as they relate to the whole embryo. To generalize the intended target to other relatable targets, this assay endpoint is annotated to the zebrafish development intended target family, where the subfamily is embryonic morphogenesis.
Zebrafish husbandry: Wild type adult zebrafish (Danio rerio; undefined outbred stock obtained from Aquatic Research Organisms, Hampton, NH, 03842) were housed in an AAALAC-approved animal facility at 28C with a 14:10 h light: dark cycle (lights on at 08:30 h). Adult fish (2-3 females per male; density = 15-20 adults per tank) were kept in one of several 9-liter (L) flow-through colony tanks (Aquaneering Inc., San Diego, CA). All adults in a colony tank were placed in a 2 L (static) breeding tank (Aquatic Habitats, Apopka, FL) one hour prior to light onset. Typically, adults from two to three colony tanks were mated on the same day. Two hours after light onset the adults were returned to the colony tank. All embryos were gathered from each breeder tank, pooled, and placed in a 28C water bath for 2 h, followed by two washes with 0.06% bleach (v/v) in 10% Hanks' Balanced Salt Solution (13.7 mM NaCl 0.54 mM KCl, 25 uM Na2HPO4, 130 uM CaCl2 100 um MgSO4 and 420 um NaHCO3,), hereafter referred to as Hanks' solution, for 5 min in order to remove any residual bacteria or fungi. Immediately following washing, the embryos were examined, and healthy embryos were separated from dead or unfertilized eggs and moved into fresh Hanks'. Chemical exposures: Zebrafish embryos were exposed in 96-well plates. Between 6- and 8-hours post fertilization (hpf), healthy embryos (with chorions) were transferred, one embryo per well, into 96 well (0.5 mL) microtiter plates (Cell Culture-Treated, Flat-Bottom Microplate 96 well [Corning Costar, Kennebunk, ME; Cat 09-761-145]) filled with 200 uL of Hanks' solution. A random number generator was used to assign the order in which the rows of embryos were plated in 96 well plates each week. After plating, the embryos were dosed with 0.8 uL of the chemical dosing solution then immediately sealed with AlumaSeal II (Excel Scientific Inc, Victorville, CA) to prevent volatilization of the chemicals, and then placed in a leakproof secondary container. These containers were placed in an incubator maintained on a 14:10 h light: dark cycle at 26C for rearing. On 5 dpf, live larvae were gently moved out of the plate with test chemicals and into a new 96 well mesh plate (Millipore Corp., Bedford, MA) with just the Hanks' solution. Once within the mesh well plate, the animals were rinsed with 400 uL of fresh Hanks' three times, and then the plates were covered with a non-adhesive material (Microseal A, BioRad, Hercules, CA), plate lid added, and then plate sides wrapped in Parafilm (PM992, Bermis Company, Neenah, WI), and returned to the incubator. […]

| Structure (SMILES) | outcome | AC50 |
| --- | --- | --- |
| O=C(Cl)C(F)(F)C(F)(F)C(F)(F)C(=O)Cl | inactive | – |
| FC(F)=C(F)C(F)(F)C(F)(F)C(F)(F)C(F)(F)C(F)(F)C(F)(F)F | inactive | – |
| OC(O)(C(F)C(O)(O)C(F)(F)F)C(F)(F)F | – | 32.4 µM (active) |
| FC(F)(F)C(F)(F)C(F)(F)C(F)(F)C(F)(F)C(F)(F)I | inactive | – |
| C[Si](C)(C)C(F)(F)C(F)(F)C(F)(F)F | inactive | – |
| OCCC(F)(F)C(F)(F)C(F)(F)C(F)(F)F | inactive | – |
| S=P(N1CC1)(N1CC1)N1CC1 | inactive | – |
| FC(F)C(F)(F)COCC1CO1 (stereo unspecified) | – | 9.44 µM (active) |
| FC(F)(F)COC(OCC(F)(F)F)OCC(F)(F)F | inactive | – |
| NCC(F)(F)C(F)(F)C(F)(F)C(F)(F)F | inactive | – |
| O=S(=O)(O)CCC(F)(F)C(F)(F)C(F)(F)C(F)(F)C(F)(F)C(F)(F)F | inactive | – |
